# Assay results as given in PubChem BioAssay AID1224903 (Bradner/Qi Labs at DFCI, 2016).
# Values joined by “and” are separate entries in the source; they are usually repeats but may differ in a detail not shown here. Equal values may be shown once. The whole screen tested about 66,000 compounds, of which about 720 (1.1%) were called active. The sample holds actives, similar compounds and a random draw of the others, so the mix is not that of the screen. Cut-off read from the data, not from the text of the source: active = normalised signal below about 0.5; inactive = the rest, inconclusive results apart.
# Target: Chromobox protein homolog 7 (Homo sapiens) (UniProt O95931)
# Sequence (O95931 whole entry, looked up): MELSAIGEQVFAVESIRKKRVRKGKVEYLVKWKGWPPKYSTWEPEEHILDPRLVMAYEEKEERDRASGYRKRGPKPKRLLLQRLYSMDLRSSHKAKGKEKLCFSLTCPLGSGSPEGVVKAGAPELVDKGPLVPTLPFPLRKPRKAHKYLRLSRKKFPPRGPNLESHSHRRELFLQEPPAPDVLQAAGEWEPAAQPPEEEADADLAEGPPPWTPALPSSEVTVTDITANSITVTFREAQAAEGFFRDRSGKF
# Experiment: blockers of CBX7 binding to H3K27me3 peptide – biochemical, AlphaScreen, primary screen (AID 1224903)
# Conditions: AlphaScreen His6-CBX7 / biotin-H3K27me3 peptide binding, stronger effect = lower value; z-score: measured here: z-score of CBX7 signal
SMILES,normalised signal (fraction of DMSO),z-score
Cc1cc(Nc2ccc(C)c(C)c2)n2ncnc2n1,1.04 (inactive),0.609
Cc1cc(C)cc(NS(=O)(=O)c2cnc[nH]2)c1,1.01 (inactive),0.0588
Fc1ccc(-c2cc(C(F)(F)F)nc(NCc3ccc(Cl)cc3)n2)cc1,1.25 (inactive),2.79
CC(C)c1ccc(OCC(O)Cn2cnc3ccccc32)cc1 (centres undefined),0.284 (active),-13.5
CC(=O)N1CCc2cc(S(=O)(=O)N(CCO)Cc3ccccc3)ccc21,1.17 (inactive),1.75
O=C(Nc1ccc(-c2nc3ccccc3o2)c(O)c1)c1ncn[nH]1,0.308 (active),-19.7
O=C(NCCCc1ccccc1)c1ccc2c(c1)N(Cc1ccccc1)CCS2,0.992 (inactive),-0.011
O=C(c1ccc(NC2=NC3CS(=O)(=O)CC3S2)cc1)N1CCN(C2CCCCC2)CC1 (centres undefined),1.05 (inactive),1.03
CCN(CCCNC(=O)c1c[nH]c2ccc(S(=O)(=O)N(CC)CC)cc2c1=O)c1cccc(C)c1,0.423 (active),-6.22
COc1ccc2[nH]c(C)c(CCNS(=O)(=O)c3cc(Br)ccc3OC)c2c1,0.363 (active),-0.634
Cc1cc(NCC(C)c2ccccc2)n2ncnc2n1 (centres undefined),1.03 (inactive),0.546
c1ccc(SCCc2ccc3cc(-c4ccccc4)cn3c2)cc1,0.986 (inactive),-0.335
CC1CCN(c2c(NCc3ccc(C(=O)NCc4ccccc4)cc3)c(=O)c2=O)CC1,0.993 (inactive),-0.292
COc1ccc(NC2CC(=O)N(Cc3ccccc3)C2=O)cc1 (centres undefined),1.18 (inactive),0.412
Cn1cc(CC(=O)N2CCN(c3ccccn3)CC2)c2ccccc21,0.973 (inactive),-0.31
CC1CCN(c2nc3ccc(C(=O)NCCCN4C(C)CCCC4C)cc3s2)CC1 (centres undefined),1.41 (inactive),3.88
CCOC(=O)c1sc(NC(=O)c2ccc(OCC)cc2)nc1-c1ccccc1,0.993 (inactive),-0.166
CCc1c(-c2ccccc2)nc2ccccc2c1C(=O)NCC1COc2ccccc2O1 (centres undefined),0.762 (inactive),-0.941
COCCN1Cc2cccc(C(=O)NC3CCCC3)c2C1=O,1.06 (inactive),0.062
CC(=O)Nc1ncc2c(n1)CC(c1cccs1)CC2=O (centres undefined),0.997 (inactive),-0.0863
COc1cccc(C2=NOC(C(=O)NCCc3ccccc3)C2)c1 (centres undefined),1.14 (inactive),1.85

SMILES,normalised signal (fraction of DMSO),z-score
COc1ccc2[nH]c(C)c(CCNS(=O)(=O)c3ccc(Cl)c(OC)c3)c2c1,0.845 (inactive),-0.316
CCCCOc1ccc(C(=O)N(Cc2ccc(OC)cc2)C2CCS(=O)(=O)C2)cc1 (centres undefined),0.91 (inactive),-0.0894
Cc1cccc(C)c1NC(=O)C1(N(CCc2c[nH]c3ccccc23)C(=O)c2ccccc2F)CCCCC1,0.792 (inactive),-3.78
Cc1ccc(Nc2cc(C(=O)O)c3ccccc3n2)cc1,1.11 (inactive),1.21
CCOC(=O)C1CCCN(c2c(N3CC(C)CC(C)C3)c(=O)c2=O)C1 (centres undefined),0.898 (inactive),-2.3
Cc1ccc(-c2nc3c(C)cccn3c2Nc2ccc3c(c2)OCCO3)cc1,0.63 (inactive),-13.9
COc1ccc(-c2noc(N(C)CC(=O)N3CCN(C)CC3)n2)cc1,1.02 (inactive),0.593
Cc1cc(N2CCCCC2)nc2ccc(NC(=O)CCC(=O)N3CCN(c4ccc(F)cc4)CC3)cc12,1.05 (inactive),0.868
Cc1ccc(CNc2oc(-c3ccc(F)cc3)nc2C#N)cc1,0.934 (inactive),-2.3
Cc1cccc(C)c1Nc1c(-c2ccccn2)nc2sccn12,0.5 (active),-5.94
CN(CC(=O)NCCc1ccccc1)S(=O)(=O)c1cnc[nH]1,1.26 (inactive),2.17
O=C(Nc1ccccc1F)c1cc2c(s1)-c1ccccc1OC2,1.53 (inactive),15.1
Cc1cccc(N(C)C(=O)C(NS(=O)(=O)c2ccc3c(c2)CCC(=O)N3)c2ccccc2)c1 (centres undefined),1.06 (inactive),0.379
Cc1c(CNC2CCCCC2C)c(C(=O)O)c(C)n1Cc1ccccc1 (centres undefined),1.01 (inactive),0.18
COc1ccc2c(c1OC)C(=O)N(c1ccc(O)cc1)C2,0.99 (inactive),-0.11
Cc1ccc(C(=O)N2CC(=O)Nc3ccc(F)cc3C2c2ccc(F)cc2)cc1 (centres undefined),1.01 (inactive),0.159
CC(=O)Nc1ccc(S(=O)(=O)NCc2ccc(C(=O)NCCc3ccc(C)cc3)cc2)cc1,1.42 (inactive),1.84
Cc1ccc(-c2nc(Nc3ccccc3)sc2C)cc1,0.99 (inactive),-0.257
CCN1CCCC1CNC(=O)c1ccc2c(c1)N(Cc1ccccc1)CCS2 (centres undefined),0.92 (inactive),-0.106
CN(C)S(=O)(=O)c1ccc(C(=O)Nc2nnc(-c3ccccc3Cl)o2)cc1,0.145 (active),-14.4
Cc1ccc(-c2nnc(Nc3ccc(C(=O)N(C)C)cc3)c3ccccc23)cc1S(N)(=O)=O,1.08 (inactive),2.41

SMILES,normalised signal (fraction of DMSO),z-score
Cc1cc(Br)ccc1NC(=O)CNC(=O)Cn1c(C)cc2ccccc2c1=O,1.18 (inactive),1.84
O=C(NCc1ccccc1)C1C2C=CC3(CN(Cc4ccccc4Cl)C(=O)C13)O2 (centres undefined),0.955 (inactive),-2.13
COc1cccc(-n2ccnc2SCC(=O)Nc2ccc(OC(F)(F)F)cc2)c1,0.995 (inactive),-0.0932
COc1ccc(-c2noc(CCC(=O)NCc3cccc(OC)c3)n2)cc1,0.872 (inactive),-1.96
Cc1ccc(OCC(=O)Nc2ccc(S(=O)(=O)Nc3nccs3)cc2)c(Br)c1,1 (inactive),0.0983
COc1ccc(CCNC(=O)c2cccc3c2C(=O)N(Cc2cccnc2)C3)cc1OC,1.02 (inactive),0.0167
COc1ccccc1N1CCN(C(c2cccs2)C(C)NC(=O)c2ccc3c(c2)OCO3)CC1 (centres undefined),0.905 (inactive),-2.32
Cc1ccc(NC(=O)Cn2cnc3sc(C(=O)Nc4ccc(F)cc4)c(C)c3c2=O)cc1Cl,1.09 (inactive),2.71
COC(CNC(=O)c1csc2c1CCCCC2)OC,0.834 (inactive),-2.13
COCCN(CCOC)S(=O)(=O)c1ccc(C(=O)Nc2nnc(-c3cccs3)o2)cc1,0.698 (inactive),-6.83
CCC(C)NC(=O)c1sc2ncn(CC(=O)Nc3ccccc3OC)c(=O)c2c1C (centres undefined),1.07 (inactive),0.734
O=C(c1ccc(Cl)nc1)N1CCNc2ccccc2C1,0.975 (inactive),-0.305
CCN(C(=O)Cc1nc(N)n[nH]1)C1(C(=O)Nc2ccc(C)cc2)CCCCC1,0.791 (inactive),-3.79
COc1cccc(Nc2nc(-c3ccc(Cl)cc3)cs2)c1,0.908 (inactive) and 0.897 (inactive),-1.58 and -2.88
Cc1ccc(-c2nc(-c3ccccc3Cl)no2)cc1,1.16 (inactive),1.59
CCOc1ccc(C(=O)Nc2c3c(nn2-c2cccc(C)c2C)CSC3)cc1,1.01 (inactive),0.119
O=C(CSCc1cnn(-c2ccccc2)c1-n1cccc1)NC1CC1,0.986 (inactive),-0.615
Cc1sc2ncn(CC(=O)NCC(=O)NCCCN3CCOCC3)c(=O)c2c1C,1.08 (inactive),0.741
CCNc1cc(Nc2ccccc2)c2c3c(onc13)-c1ccccc1C2=O,0.816 (inactive),-3.56
O=C(Nc1ccccc1Cl)N1CCCCC1c1cccnc1 (centres undefined),0.995 (inactive),-0.051
Cc1ccc(NC(=O)c2cc(C)nn2-c2ccccc2)c(C)c1,1.04 (inactive),1.18

SMILES,normalised signal (fraction of DMSO),z-score
Cc1ccc(-c2nc3ncccc3o2)cc1NC(=O)c1ccc(Br)cc1,0.923 (inactive),-0.643
O=C1C2C3C=CC(C4CC34)C2C(=O)N1Cc1cccnc1 (centres undefined),0.934 (inactive),-1.18
Cc1ccc(Cl)cc1N1CCN(C(=O)Cn2ncc3c2-c2ccccc2OC3)CC1,0.728 (inactive),-7.81
CCOc1ccc(CNC(=O)C(C)N2C(=O)COc3ccc(C)cc32)cc1 (centres undefined),0.421 (active),-10.5
CCCN1CCN(CCCNC(=O)CN2C(=O)COc3ccccc32)CC1,1.01 (inactive),0.274
CC1CCCCN1S(=O)(=O)c1ccc(C(=O)Nc2nnc(-c3cccs3)o2)cc1 (centres undefined),0.92 (inactive),-1.8
Cc1ccc(-c2nc(C#N)c(NCCCn3ccnc3)o2)cc1,0.442 (active),-0.658
CCOc1ccc2nc(C)cc(Nc3ccc(OC)c(OC)c3)c2c1,0.818 (inactive),-2.64
Nc1nonc1-c1noc(-c2c(F)cccc2F)n1,1.09 (inactive),0.864
Cc1ccc2c(c1)C(c1ccc(F)cc1)N(C(=O)c1ccc(S(=O)(=O)N3CCCC3)cc1)CC(=O)N2 (centres undefined),0.859 (inactive),-1.94
CCOC(=O)c1cnc2c(C)cc(C)cc2c1Nc1ccccc1CC,1.15 (inactive),1.45
COc1ccc(CCNC(=O)CSc2nc3ccccc3nc2Cc2ccc(F)cc2)cc1OC,0.48 (active),-8.99
CCOc1ccc2nc(NC(=O)c3ccc(OC)cc3)sc2c1,1.05 (inactive),1.46
COc1ccc(OC)c(NC(=O)CCc2c(C)nc3c(c(C)nn3-c3ccc(C)cc3)c2C)c1,0.992 (inactive),-0.0612
Cc1nc2sccn2c1-c1csc(Nc2ccc(S(N)(=O)=O)cc2)n1,1.07 (inactive),0.0851
COc1ccc(Cl)cc1NC(=O)C1c2cc(OC)c(OC)cc2C(=O)N(C)C1c1ccccc1F (centres undefined),1.06 (inactive),1.16
CCc1nc2ccc(C(=O)NCC(OC)OC)cc2nc1CC,1.13 (inactive),0.801
CCc1cc(C)cc(OCC(O)Cn2cnc3ccccc32)c1 (centres undefined),0.88 (inactive),-3.02
O=C(Nc1ccc(-c2nc3ccccc3o2)c(O)c1)c1cccc(F)c1,1.11 (inactive),2.16
